This is one part of a sample in which hits are shown more often than they occur.
Choline anaer gr – blocks anaerobic gram-negative growth on choline | AID 1963822 | calls only | Gram-negative bacterium anaerobic choline minimal medium, absorbance growth; active compounds read low | actives 0.2% (n = 55,000); call rule not given here
An asterisk follows results filed as active; i = inactive; + = active, no number.

SMILES	Choline anaer gr
CN1C2CCC1CC(OC(c1ccccc1)c1ccccc1N)C2 (configuration not stated)	i
CN1C2CCC1CC(OC(c1ccccc1)c1ccc(Cl)cc1)C2 (configuration not stated)	+
CCCCCCCCCCCCCCCC(=O)OC[C@H](COP(=O)([O-])OCC[N+](C)(C)C)OC(C)=O	i
CCOC(=O)c1c(C)n(Cc2ccccc2)c2ccc(OCC(O)CN3CCN(c4ccc(C)cc4)CC3)cc12 (configuration not stated)	i
COc1ccc(NC(=O)CCc2nc(C3=CCN(Cc4ccc(Cl)cc4)CC3)no2)cc1Cl	i
COC(=O)c1sc2nc3c(cc2c1N)CN(C(C)C)CC3	i
CC(C)Oc1ccc(C2SCC(=O)Nc3c2c(-c2ccccc2)nn3-c2ccccc2)cc1 (configuration not stated)	i
O=C1C[C@@H]2OCC=C3CN4CC[C@]56c7ccccc7N1[C@H]5[C@H]2[C@H]3C[C@H]46	+
O=C(Oc1ccc([N+](=O)[O-])cc1)N1CCC(C(O)(c2ccc3c(c2)OCO3)c2ccc3c(c2)OCO3)CC1	i
COc1ccc(NC(=O)c2cccn(Cc3cccc(F)c3)c2=O)c(OC)c1	i
